The text below walks through data of PubChem BioAssay (EPA / NIEHS).

SMILES strings stand for the structures. Activity calls are given as the source filed them. Rule for the calls: active = hit-call score of the fitted dose curve at least 0.9, where 1 is the maximum; inactive = score below 0.9.

The term AC50 denotes the concentration giving half of the maximal activity seen.

Read-out in this experiment: Forkhead box O1 (FOXO1), FOXO1 (gene 2308)
Put plainly: LTEA_HepaRG_FOXO1: Life Technologies and Expression Analysis (LTEA) Assay for Forkhead box O1 (FOXO1) using HepaRG (AID 2283456). To be noted: mRNA level, 48 h; actives raise or lower the signal. Put shortly:
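Readout is FOXO1 transcript level by multiplexed qRT-PCR against three housekeeping genes, curve-fitted in both directions relative to 0.5% DMSO vehicle. Human HepaRG cultures received chemicals for 48 h, up to 100 uM in half-log steps.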
On to `CCCCOCN(C(=O)CCl)c1c(CC)cccc1CC`, for which the compound was called inactive.

Regarding `O=c1n(Cl)c(=O)n(Cl)c(=O)n1Cl`, the call was inactive.

`CCOP(=O)(OCC)Oc1nc(Cl)c(Cl)cc1Cl`: the compound was classed as inactive.

As to `Cc1cnc(C2=NC(C)(C(C)C)C(=O)N2)c(C(=O)O)c1` (stereo unspecified), the call was inactive.

For the compound `O=C(O)c1c(Cl)ccc2cc(Cl)cnc12`, the compound was classed as inactive.

For `OC(c1ccc(Cl)cc1)(c1ccc(Cl)cc1)C(Cl)(Cl)Cl`, the AC50 is 79.5 µM (active).

Consider `CC1(C)C(C(=O)OC(C#N)c2cccc(Oc3ccccc3)c2)C1(C)C` (stereo unspecified), for which the result was inactive.

Consider `CCNC(=O)NC(=O)C(C#N)=NOC`, for which the call was inactive.

Turning to `Cc1ccc(N=CN(C)C=Nc2ccc(C)cc2C)c(C)c1`, the compound was classed as inactive.

Consider `C=C(C)CN(CC)c1c([N+](=O)[O-])cc(C(F)(F)F)cc1[N+](=O)[O-]`, for which the result was inactive.

In the case of `CN=C=S`, the outcome was inactive.

For the compound `C=CCOC(=O)C(C)(C)OC(=O)c1cc(-n2c(=O)cc(C(F)(F)F)n(C)c2=O)ccc1Cl`, the outcome was inactive.

Regarding `CC(C)C1(C)N=C(c2ncccc2C(=O)O)NC1=O` (stereo unspecified), the compound was classed as inactive.

On to `CC(C)=CC1C(C(=O)OCc2coc(Cc3ccccc3)c2)C1(C)C` (stereo unspecified), for which the result was inactive.

Take `COCC(C)N(C(=O)CCl)c1c(C)csc1C` (stereo unspecified): the call was inactive.

For the compound `Cn1c(-c2ccccc2)cc(-c2ccccc2)[n+]1C`, the AC50 is 77.7 µM (active).
